Screening results from PubChem BioAssay.
Rows were chosen to be rich in hits. Some 2.4% of all compounds tested hit in one or more screens of this group.
M1 ag parental: M1 agonist counterscreen hit in parental CHO-K1 cells; Fluo-8 calcium fluorescence; scaled to maximal ATP response, vehicle zero; activation, % at 3 µM; hit rate 0.48% among 360,000; AID 602248; in the data active means activation above about 15%;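 further: untransfected CHO-K1 host cells lacking M1 receptor as counterscreen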
CHO-K1 Ca PAM: M1 PAM counterscreen hit in parental CHO-K1 cells | ATP EC20, Fluo-8 calcium fluorescence; 0% at ATP EC20, 100% at ATP max | activation, % at 3 µM | hit rate 0.02% among 360,000;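 active means activation above the run cutoff, the mean activation of all test compounds plus 3 SD, cut at about 40% in these data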;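 further: peak over basal fluorescence ratio in a 140 s read after ATP addition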
CHO-K1 Ca antag: counter-screen for M1 antagonists: effect in parental CHO-K1 cells | hit rate 0.6% among 360,000 | ATP-induced calcium, Fluo-8 fluorescence | inhibition, % at 3 µM | AID 602250;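 active means inhibition above a per-plate cutoff, the plate's mean sample inhibition plus 3 SD, cut at about 24% in these data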
M1 PAM: potentiates human M1 receptor response to acetylcholine. CHO-K1 hM1, Fluo-8 calcium fluorescence, ACh EC20; 0% = ACh EC20, 100% = maximal ACh. activation, % at 3 µM. hit rate 0.088% among 360,000; in the data active means activation above about 19%, passing the limit was not always enough
Target sequence (P11229 whole entry, looked up): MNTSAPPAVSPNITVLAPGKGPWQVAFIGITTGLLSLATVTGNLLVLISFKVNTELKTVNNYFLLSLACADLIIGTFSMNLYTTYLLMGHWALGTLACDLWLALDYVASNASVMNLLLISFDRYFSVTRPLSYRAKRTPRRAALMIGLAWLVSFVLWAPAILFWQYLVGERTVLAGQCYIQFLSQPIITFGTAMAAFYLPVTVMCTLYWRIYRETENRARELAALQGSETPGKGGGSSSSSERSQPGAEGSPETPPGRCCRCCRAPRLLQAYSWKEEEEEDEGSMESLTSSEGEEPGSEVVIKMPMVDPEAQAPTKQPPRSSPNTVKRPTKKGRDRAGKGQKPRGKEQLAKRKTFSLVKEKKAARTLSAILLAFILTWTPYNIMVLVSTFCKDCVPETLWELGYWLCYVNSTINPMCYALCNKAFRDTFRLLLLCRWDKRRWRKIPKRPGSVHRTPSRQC
M1 ag: human M1 muscarinic receptor agonism; CHO-K1 hM1, Fluo-8 calcium fluorescence, agonist mode; 0% DMSO, 100% acetylcholine EC100; activation, % at 3 µM; hit rate 0.33% among 360,000; AID 588814;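 active means activation above the run's mean compound activation plus 3 SD, cut at about 16% in these data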;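 further: peak over basal fluorescence ratio within a 140 s kinetic read after compound addition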
CHRM1 antagonist: blocks human M1 muscarinic receptor. P11229. CHO-K1 hM1, Fluo-8 calcium fluorescence, ACh EC80 antagonist. inhibition, % at 3 µM. hit rate 1.3% among 360,000;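 active means percent inhibition above its own plate's cutoff, namely the mean of that plate's compound wells plus 3 SD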;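 further: peak over basal fluorescence ratio during 140 s after agonist addition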
Numbers stand for hits; i = inactive.

SMILES	M1 ag parental	CHO-K1 Ca PAM	CHO-K1 Ca antag	M1 PAM	M1 ag	CHRM1 antagonist
Cc1cccc(NC(=O)CC2C(=O)NCCN2C(=O)Nc2ccc(Cl)cc2)c1 (stereo not drawn)	i	i	i	i	i	i
O=C(c1cccc(Br)c1)N1CCN(S(=O)(=O)N2CCCCCC2)CC1	i	i	i	i	i	i
O=C(O)c1cnn(-c2nc(-c3ccc(Br)cc3)cs2)c1C(F)(F)F	i	i	i	i	i	i
CCOC(=O)C1CCC(CNCc2ccc(Cl)cc2)CC1 (stereo not drawn)	i	i	i	i	i	45
COc1ccc(S(=O)(=O)N2CCN(C(=O)c3ccc(=O)[nH]n3)CC2)cc1OC	16	i	i	i	i	i
CC(=O)NNC(=O)C(O)(c1ccccc1)c1ccccc1	i	i	i	i	i	i
Cc1cc(=O)[nH]c(NN=C2CCC(C(C)(C)C)CC2)n1 (stereo not drawn)	19.3	i	i	i	i	i
COC(=O)c1cc(CNC(=O)CCCSc2ccccc2)ccc1OC	i	i	i	i	i	i
COc1ccc2occ(C(=O)c3coc4ccc(O)c(CN(C)C)c34)c2c1	i	i	i	i	i	20
CC(CCc1ccc(O)cc1)NCc1ccc(Br)cc1 (stereo not drawn)	i	i	i	i	i	32.4
CC1=NN(c2ccccc2)C(=O)/C1=C\C=C1/N(C)c2ccccc2C1(C)C	32.0	i	i	i	22.9	25.9
CCCCCCCCCC[n+]1cccc2c3ccccc3ccc21	17.9	i	40.2	i	i	81.6
COc1ccc(OCC(=O)Nc2ccc(N3CCN(C(=O)c4ccccc4)CC3)c(Cl)c2)cc1	i	i	25	i	i	36
CC(C)(C)OC(=O)CNC(=O)c1[nH]cnc1C(=O)NCC(=O)OCc1ccccc1	i	i	i	i	i	35
Cc1c(C(=O)OC(C)CCN(C)C)oc2ccccc12 (stereo not drawn)	i	i	i	i	i	98.5
C=CCN1C=CC(=CC=C(C#N)C#N)C=C1	i	i	27.2	i	i	i
CC1(C(=O)NS(=O)(=O)c2cccc(OC(F)F)c2)CCN1C(=O)CCc1cccs1 (stereo not drawn)	i	i	i	i	i	i
FC(F)(F)c1cccc(Cc2noc(CN3C[C@@H]4CCC[C@H]3C4)n2)c1	i	i	i	i	i	i
CCCCN1C(=O)C(CC(=O)NC2CCCCC2)CC(C(=O)N(CC)CC)=C1C (stereo not drawn)	i	i	i	i	i	i
Oc1ccccc1N=Cc1c(O)ccc2oc3c(c12)CCCC3	16.0	i	i	i	i	i
COc1ccc(/C=N/NC(=O)c2ccc(CN3c4cccc5cccc(c45)S3(=O)=O)cc2)cc1	i	i	i	i	16	i
COc1ccc(-c2cc(C(F)(F)F)n3nc(C(=O)Nc4c(C)n(C)n(-c5ccccc5)c4=O)c(Cl)c3n2)cc1	i	i	26	i	i	i
CCc1nc2ccc(C(=O)NCc3ccc(OC)cc3)cn2c1N(C)Cc1ccc(OC)cc1	i	i	i	i	i	i
COc1ccc(N2CCN(C(CNC(C)=O)c3ccc4c(c3)OCO4)CC2)cc1 (stereo not drawn)	i	i	i	i	i	i
Cc1ccc2nc(/C(C#N)=C\c3ccc(N4CCOCC4)o3)[nH]c2c1	i	i	i	i	30.9	i
SMILES	M1 ag parental	CHO-K1 Ca PAM	CHO-K1 Ca antag	M1 PAM	M1 ag	CHRM1 antagonist
O=C(Nc1nnc([C@H]2C[C@H](O)[C@@H](CO)O2)s1)c1cccc(Oc2ccccc2)c1	i	i	25	i	i	i
CN(C)CC(C)(C)CN=Cc1c(O)[nH]c2ccccc12	i	i	i	i	i	i
CCCCN(CCCC)CCNC(=O)c1cn(C)c2ccc(S(=O)(=O)N3CCCC3)cc2c1=O	i	i	i	i	i	i
O=C1C=C(c2cccnc2)CCC1	i	i	i	i	i	i
Cc1cc(NC(=O)CS(=O)(=O)c2cn(Cc3ccc(F)cc3)c3ccccc23)no1	i	i	i	i	32	i
C[C@H](CO)N1C[C@H](C)[C@@H](CN(C)Cc2ccc(O)cc2)OCc2cnnn2CCCC1=O	i	i	i	i	i	i
O=C(Nc1ccc(F)cc1)Nc1cc(OCC(F)(F)F)cc(OCC(F)(F)F)c1	i	i	32.1	i	i	i
C[C@H](NC(=O)c1ccco1)C(=O)Nc1cc(S(=O)(=O)N2CCCC2)ccc1OCC(F)(F)F	i	i	i	i	i	i
O=C(COC(=O)c1cc(-c2cccc(Br)c2)nc2ccccc12)NCC1CCCO1 (stereo not drawn)	i	i	28.1	i	i	i
Cc1cccc[n+]1CCCCCCCCCC[n+]1ccccc1C	i	i	i	i	i	i
Cc1ccc(S(=O)(=O)Nc2ccc(C(=O)N3CCCC3)cc2)cc1	i	i	i	i	i	i
CCCCNc1c(-c2cccc(-c3ccc(OC)cc3)c2)nc2cc(C)ccn12	i	i	i	i	i	62
C=CC[C@@H](CC(=O)N(CCO)Cc1ccccc1)C(=O)NC[C@@H](OC(=O)[C@@H](CC=C)Cc1ccc(F)cc1)c1ccccc1	i	i	i	i	i	i
CCOC(=O)C1(CCOC)CCN(C/C=C/c2ccccc2OC)CC1	i	i	30.7	i	i	i
Cc1cc(O)ccc1-c1cc(C(=O)NCc2ccc(F)cc2)[nH]n1	i	i	i	i	25	i
Clc1ccc(SCCOCCN2CCOCC2)cc1	i	i	i	i	i	i
O=Cc1ccc(-c2ccccc2C(=O)O)o1	i	i	29	i	i	i
CCOc1ccccc1NC(=O)C(c1ccccc1)N1CCN(CC(=O)N2CCOCC2)CC1 (stereo not drawn)	i	i	i	i	i	i
CC(C)c1ccccc1NC(=O)COC(=O)c1c2c(nc3ccccc13)CCN(Cc1ccccc1)C2	i	i	i	i	i	37
Nc1ccc2c(c1)C1(CCC2)NC(=O)NC1=O (stereo not drawn)	i	i	i	i	i	i
COc1ccc(-c2nnc3ccc(SCC(=O)Nc4nccs4)nn23)cc1OC	i	i	i	i	i	i
Nc1ccc(S(=O)(=O)N2CCc3ccccc32)cc1	i	i	i	i	i	i
C#Cc1cccc(Nc2nc(NCc3ccccc3OC)nc3ccsc23)c1	i	i	i	i	i	35
Cc1noc(C)c1C(=O)OCC(=O)NC1CC1	i	i	i	i	i	13.6
